# PGC1a acetyl inh = modulators of PGC1a acetylation; U2OS PGC1a acetylation, AlphaScreen anti-acetyl-lysine; with virally co-expressed GCN5 acetyltransferase; inhibition, % at 15.6 µM; 350,000 compounds, 0.17% hits; AID 651687;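 active = every replicate shows inhibition of at least 40%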;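 note: 0% = neutral control wells and 100% = positive control wells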
# HIV Env fusion = blocks HIV Env-driven cell-cell fusion; HeLa-JRFL Env/CEM21 cell fusion, luciferase; inhibition, % at 12.3 µM; 360,000 compounds, 1.1% hits;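 active = mean replicate inhibition score of at least 50 and every replicate individually at or above 50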;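 note: 0% = plate neutral controls and 100% = maraviroc near 300 nM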
# AF4-AF9 inh = blocks AF4 peptide binding to human AF9 | 350,000 compounds, 0.47% hits | AlphaScreen, biotin-AF4 peptide binding to FLAG-AF9 | P42568 | inhibition, % at 10 µM;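 active = every replicate reaching a set inhibition limit, whatever the replicate mean, cut at about 25% in these data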;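 note: 0% = plate neutral control median and 100% = total signal loss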
# GSIS activator = primary screen for activators of insulin secretion dependent on glucose, INS-1E cells, GLuc reporter luminescence | INS-1E GLuc reporter insulin secretion, 2-3 h | activation, % at 16.6 µM | 370,000 compounds, 0.61% hits | AID 743287;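 active = lowest replicate activation of at least 40%, so every replicate reaches that level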;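 note: 0% = median of neutral control wells and 100% = median of IBMX positive control wells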
# NSD2 HMT inh = inhibitors of human histone methyltransferase NSD2. O96028. NSD2 peptide methylation, AlphaScreen, 120 min. inhibition, % at 12.5 µM. 310,000 compounds, 0.54% hits; in the data active = inhibition above about 50%
# Active calls of the source: *; ? = inconclusive; . = no result shown; [ ] = dose if it differs, or a comment. An excerpt weighted towards active compounds, which were near 2.1% of everything screened.
SMILES,PGC1a acetyl inh,HIV Env fusion,AF4-AF9 inh,GSIS activator,NSD2 HMT inh
CCOC(=O)C(CCSC)Nc1nc(Cl)nc(Nc2ccc(Cl)cc2)n1 (stereo not given),13,-3,4,-18,.
O=C(c1ccccc1)N1CCSc2sccc2C1=O,.,66*,-1,30,0
CCOC(=O)c1c(-c2ccc(OC)cc2)csc1/N=C/C1C(=O)CCCC1=O,0,2,0,-4,0
CCN1C(=O)Nc2cccc3cccc1c23,.,62*,1,7,5
CC(C)(C)c1ccc(N/N=C(\C#N)S(=O)(=O)C(C)(C)C)cc1,.,26,1,-9,8
COc1ccc(NC(C)C(=O)Nc2cc(C(F)(F)F)ccc2N2CCOCC2)c(OC)c1 (stereo not given),-4,15,26*,-4,9
COC(=O)[C@H](Cc1ccccc1)N(Cc1ccccc1)S(=O)(=O)N(Cc1ccccc1)[C@@H](Cc1ccccc1)C(=O)OC,.,80*,5,18,.
O=C(C[C@H]1C[C@@H]2c3cc(NS(=O)(=O)c4ccc(F)cc4)ccc3O[C@@H]2[C@@H](CO)O1)NCCc1ccccc1,-2,46[16.7 µM],1,-24,.
CCCn1c(=S)[nH]c2cc(C(=O)N3CCCC(C(=O)OCC)C3)ccc2c1=O (stereo not given),-3,84*,.,.,.
CNC[C@@H](CC1CCCCC1)NC[C@H](CC(C)C)NCCc1cccc(C(F)(F)F)c1,88*,93*,15,480*,.
CCCC(=O)Nc1nnc(SCC(=O)N2CCN(c3ccccc3)CC2)s1,-7,11,-6,14,-5
CC1CCc2c(sc(NC(=O)CSc3ncn[nH]3)c2C#N)C1 (stereo not given),-8,65*,.,13,-2
CCN1C(=O)[C@H]2[C@@H](c3ccc(C)cc3)N3C(=O)N(c4cccc(Cl)c4)C(=O)[C@@]3(Cc3ccc(Cl)cc3)[C@H]2C1=O,.,59*,-14,-4,.
Cc1ccc(-c2ccc3c(c2)O[C@@H](CN(C)C(=O)C2CCCCC2)[C@H](C)CN([C@H](C)CO)S3(=O)=O)cc1,?,60*[16.7 µM],.,-15,.
Cc1[nH]n(-c2cccc3ccccc23)c(=O)c1/C=N/NC(=O)c1cccc([N+](=O)[O-])c1,14,59*,.,-4,-3
Nc1ccc(N2CCN(CCCCN3C(=O)C4CCCN4C3=O)CC2)cc1 (stereo not given),.,-4,49*,-19,22
CCC12CN3CCN(CC(C3)/C1=N\NC(=O)c1ccc(F)cc1)C2,3,4,2,0,-3
O=C(O)CNC(=O)c1ccc(Sc2ccccc2)c([N+](=O)[O-])c1,.,-4,-3,9,-3
Cc1cc(C)nc(NC(N)=NCCc2c[nH]c3ccccc23)n1,1,-2,9,45*,14
O=S(=O)(NCc1ccccc1)c1ccc(S(=O)(=O)N(Cc2cccs2)CC2CCCO2)cc1 (stereo not given),8,61*,.,12,2
COc1ccc(/C=N/Nc2nc(-c3ccc(Cl)cc3)cc(C(F)(F)F)n2)c(OC)c1,.,16,.,76*,-1
CCOC(=O)c1c(C)oc2c1c(C=NCCO)c(O)c1ccccc12,4,35,11,-5,101*
COc1ccc(CN(C)C[C@@H]2OCCCC[C@@H](C)Oc3ccc(NC(=O)C4CCCCC4)cc3C(=O)N([C@H](C)CO)C[C@H]2C)cc1,-2,3[16.7 µM],0,-27,.
C[C@H](CO)N1C[C@H](C)[C@H](CN(C)CC2CC2)Oc2ccc(NC(=O)Nc3ccc4c(c3)OCO4)cc2CC1=O,.,65*[16.7 µM],8,-8,.
COC(CN(C(=O)CCl)C(C(=O)NC1CCCCC1)c1ccc(Cl)cc1)OC (stereo not given),19,-4,2,.,5
SMILES,PGC1a acetyl inh,HIV Env fusion,AF4-AF9 inh,GSIS activator,NSD2 HMT inh
CC(C)c1cc(NCCOCCO)n2c(nc3ccccc32)c1C#N,.,0,2,52*,-3
NS(=O)(=O)c1ccc(N=Nc2ccc(O)c3ncccc23)cc1,.,61*,8,0,5
COc1ccc([C@@H]2[C@@H]3C(=O)N(C(C)(C)C)C(=O)[C@@H]3[C@]3(CC(C)C)C(=O)N(c4cccc(Br)c4)C(=O)N23)cc1,3,90*,-1,-7,.
CCc1nc(N2[C@H](CO)[C@H](c3ccccc3-c3ccccc3F)[C@@H]2C#N)sc1C,-4,.,-2,6,.
O=C(Nc1ccc(F)cc1)C1CCN(C(=O)c2ccc(F)cc2)CC1,2,-11,0,.,3
COc1ccc([C@H]2CC(=O)C=C(c3ccc(F)cc3OCc3ccccc3)C2)cc1,4,20,-1,6,.
COc1ccccc1N1CCN(/N=C/C=C\c2ccco2)CC1,-36,.,.,.,8
CCN(CC)c1c([N+](=O)[O-])ncn1C,10,.,.,.,1
Cc1noc(C)c1S(=O)(=O)N(C)C[C@H]1OCCCC[C@@H](C)Oc2ccc(NC(=O)Nc3ccc(C(F)(F)F)cc3)cc2C(=O)N([C@H](C)CO)C[C@@H]1C,-4,12[16.7 µM],-1,11,.
CC(C)=CCN1CCC(n2nccc2NC(=O)c2ccccc2Cl)CC1,.,-13,-1,2,8
CC1(C)C(=O)Nc2ccccc2N1C(=O)COC(=O)c1cccnc1,3,64*,-10,11,1
CN(C)CCNc1oc(COc2ccc(-c3ccccc3)cc2)nc1C#N,58*,.,?,-31,3
Cc1cccc(N2CCN(C(=O)CNC(=O)C3CCCCC3)CC2)c1C,12,56*,1,16,1
CSc1c(CC(=O)NCCCO)n(Cc2ccccc2)c2ccccc12,-4,6,-2,7,1
CCC(=O)NCc1csc(-c2cccs2)n1,.,-1,1,1,-3
COc1ccc(S(=O)(=O)N(C)C[C@@H]2Oc3ncc(-c4cc5ccccc5o4)cc3C(=O)N([C@H](C)CO)C[C@@H]2C)cc1,-23,69*[16.7 µM],8,.,.
Cc1cccc(C(=O)N2CCC(=O)N(C(COCc3cccc(C(F)(F)F)c3)Cc3ccccc3)CC2)c1 (stereo not given),-21,26,0,-55,.
Cc1ccc(-c2nnc(SCC(=O)Nc3ccc(-c4nc5ccc(C)cc5s4)cc3)n2Cc2ccco2)cc1,.,.,.,.,2
Cc1ccccc1Cn1cnc2ccccc21,-7,-15,2,6,-1
CCn1c2ccccc2c2cc(CNCc3ccc(OC)cc3OC)ccc21,.,56*,22,5,47
Cc1ccccc1S(=O)(=O)N(C)C[C@@H]1OCc2ccccc2-c2c(n(C)c3ccccc23)C(=O)N([C@H](C)CO)C[C@@H]1C,2,74*,0,-19,.
CCN1C(=O)S/C(=C/c2ccc(Sc3nc4ccccc4[nH]3)o2)C1=O,-11,62*,4,10,-1

# Source: PubChem BioAssay (Broad Institute)
